Assay outcomes deposited in PubChem BioAssay by National Center for Advancing Translational Sciences (NCATS).
An excerpt weighted towards active compounds, which were near 3% of everything screened.
VDR inh – inhibitors of human vitamin D receptor; P11473; VDR-SRC2-3 peptide fluorescence polarization, 2 h; Potency, µM, actives largely listed as inhibitors; 400,000 tested, 0.93% active; AID 504847
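The screen uses fluorescence polarization to detect compounds that interfere with recruitment of the SRC2-3 coactivator peptide to VDR; plates are read after 2 h at room temperature.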
GCN5L2 inh – inhibitors of human GCN5L2 histone acetyltransferase; Potency, µM (series often up to 58.9 µM), most hits filed as inhibitors; GCN5L2 HAT assay, ThioGlo1 CoA-SH fluorescence; Q92830; 390,000 tested, 0.21% active
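Preincubate 20nM GCN5L2 with compound 15 min, RT → add 50uM ThioGlo1 + 75uM H3(1-25) + 70uM acetyl-CoA → read fluorescence 0 and 20 min. Primary qHTS; fluorescent artifacts likely.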
PLK1 PBD inh – inhibitors of human PLK1 polo-box domain binding. Plk1 PBD binding of FITC phosphopeptide, fluorescence polarization. Potency, µM, usual class: inhibitors. 360,000 tested, 2.8% active. AID 720504; note: series mostly up to about 57 µM; nearly all actives have a fitted effect of over 65% in size
12-LOX inh – blocks human arachidonate 12S-lipoxygenase; P18054; purified 12hLO, xylenol orange hydroperoxide absorbance; Potency, µM (series often up to 108 µM), usual class: inhibitors; 580,000 tested, 1.1% active
Target sequence (P18054 whole entry, looked up): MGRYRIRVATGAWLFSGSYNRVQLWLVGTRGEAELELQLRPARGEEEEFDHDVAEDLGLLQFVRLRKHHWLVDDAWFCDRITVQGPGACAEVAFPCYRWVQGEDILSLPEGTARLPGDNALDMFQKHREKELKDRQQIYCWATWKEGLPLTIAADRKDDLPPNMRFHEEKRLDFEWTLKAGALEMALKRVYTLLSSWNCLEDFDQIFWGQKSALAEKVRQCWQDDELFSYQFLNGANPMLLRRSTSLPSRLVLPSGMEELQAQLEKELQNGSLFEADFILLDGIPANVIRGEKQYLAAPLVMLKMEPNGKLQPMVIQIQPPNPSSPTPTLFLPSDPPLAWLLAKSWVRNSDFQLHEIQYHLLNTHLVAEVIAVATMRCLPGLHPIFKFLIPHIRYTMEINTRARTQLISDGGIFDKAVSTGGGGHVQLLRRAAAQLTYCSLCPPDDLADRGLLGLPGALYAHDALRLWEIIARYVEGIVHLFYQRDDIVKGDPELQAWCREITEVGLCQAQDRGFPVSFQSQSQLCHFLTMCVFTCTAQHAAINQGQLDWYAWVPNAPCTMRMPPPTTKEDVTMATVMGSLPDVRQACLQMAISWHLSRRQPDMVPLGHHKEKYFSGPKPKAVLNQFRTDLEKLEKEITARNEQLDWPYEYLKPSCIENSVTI
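Purified human 12hLO at 150 nM in 25 mM Hepes, 0.01% Triton X-100, pH 7.0, preincubated 15 min at room temperature with compound. Reaction started with 40 uM arachidonic acid, 30 min at room temperature. Hydroperoxide measured by Fe-xylenol orange, 573/405 nm absorbance ratio.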
A number is an active result; n = inactive; u = inconclusive; x = not tested or not shown; ! = repeats disagree; [ ] = remark or other dose. Calls come from the whole dose curve; as a rule, active = well fitted curve in the direction sought with a large enough effect; inconclusive = small, poorly fitted or top-dose-only effect, or another doubt; inactive = no such curve, though single readings can be large; an effect the other way counts as inactive or inconclusive.

SMILES	VDR inh	GCN5L2 inh	PLK1 PBD inh	12-LOX inh
CC(C(Sc1ccccc1N)c1ccccc1)[N+](=O)[O-] (stereo not given)	18µM	n	1.9µM	u
CCSc1oc(-c2ccco2)nc1S(=O)(=O)c1ccc(F)cc1	n	n	n	28µM!
CN1CCN(c2ccc(Cl)cc2NC(=O)c2cc(=O)[nH]c3ccccc23)CC1	n	n	n	n
NS(=O)(=O)c1ccc(NC(=S)NCc2cccc(Cl)c2)cc1	n	n	n	u
Cc1cccnc1NC(=S)Nc1ccc(Cl)c(Cl)c1	n	n	n	8.91µM
Cc1cc(C)cc(NC(=O)CSc2nc3ccccc3nc2N2CCCCC2)c1	n	35µM	n	n
CC(C)(C)C(=O)N1CCN(c2ccc(NC(=O)C3(c4ccccc4)CCCC3)cc2)CC1	x	x	x	n
Cc1[nH]c2ccc3ccccc3c2c(=O)c1C/C=C/Cl	n	n	n	n
O=C(CCc1nc2ccccc2c(=O)[nH]1)Nc1nnc(SCc2ccccc2)s1	n	n	n	u
CC1CCc2c(ccc3ccccc23)C1=O (stereo not given)	n	x	n	n
CN(C)/C=N/c1sc2c(c1C#N)CCCCC2	n	n	n	n
CCOC(=O)C1=C(C)N=C2SC=C(CC(=O)N3CCC(C)CC3)N2C1c1ccccc1F (stereo not given)	x	x	x	n
CN1CCN(C2CN(Cc3cn(Cc4ccc(Cl)cc4)nn3)S(=O)(=O)C2)CC1 (stereo not given)	x	x	n	28.2µM
CCOc1ccc2c(c1)c(N=NC(N)=S)c(O)n2C	n	u	n	5µM
O=Nc1c(O)ccc2cc(S(=O)(=O)O)ccc12	79µM	x	n	x
N#Cc1c(N)nc2c(c1-c1cccc(O)c1)CCCCCC2	n	n	n	n
COc1ccc(Cl)cc1C(=O)NNC(=O)C1COc2ccccc2O1 (stereo not given)	n	n	23.8µM	n
CC(C(=O)NC1CCCCC1)N1CCN(C)CC1 (stereo not given)	n	n	30µM	n
COC(=O)c1ccc(N2NC(=O)/C(=C/c3cc(OC)c(O)c(OC)c3)C2=O)cc1	u	n	n	n
Oc1c(Cl)cc(Cl)cc1Sc1cc(Cl)cc(Cl)c1O	28µM	u	x	x
CC(=O)Nc1ccc(CN2CCC3(Cc4ccccc4CN(C(C)=O)C3)C2)cc1 (stereo not given)	x	x	x	n[6.33 µM]
Cc1[nH]nc2ccc(-c3cncc(OC[C@@H](N)Cc4ccccc4)c3)cc12	x	x	x	7.69µM
c1coc(-c2cc3nc(NC4CCCCC4)ccn3n2)c1	x	x	n	45µM
Cc1cc(C(=O)COC(=O)c2cc(O)c3ccccc3c2O)c(C)n1CC1CCCO1 (stereo not given)	71µM	n	8.4µM	x
O=C(NCc1ccccn1)C1c2ccccc2C(=O)N(Cc2ccccc2)C12CCCC2 (stereo not given)	x	x	x	n
SMILES	VDR inh	GCN5L2 inh	PLK1 PBD inh	12-LOX inh
CCOc1ccc(NC(=O)CCc2nnc3ccc(N4CCC(C)CC4)nn23)cc1	n	n	n	n
O=C(N[C@H]1CO[C@H]2[C@@H]1OC[C@@H]2n1nnnc1-c1ccc2c(c1)OCO2)c1ccccc1	x	x	x	n
CCOC(=O)c1c(NC(=O)c2ccccc2N(C)S(=O)(=O)c2ccccc2)sc2c1CCCC2	n	31.6µM	n	n
COc1ccccc1C(=O)N1CCCN(c2nnc3cccc(C)n23)CC1	x	x	x	n
Cc1ccc(Nc2nc(N3CCOCC3)c3ccccc3n2)cc1	n	n	n	u
COc1cc(/C=C2/C(=O)NN(c3ccc(Cl)cc3)C2=O)cc(Br)c1O	70.8µM	u	u	n
COc1ccc(C(NC(=O)/C=C/c2ccco2)c2ccc(OC)c(OC)c2)cc1 (stereo not given)	n	n	n	45µM
CC(=O)CC1(O)C(=O)N(Cc2ccccc2)c2ccccc21 (stereo not given)	n	n	27µM	n
CCOC(=O)/C(C(N)=NC)=C(\O)c1ccccc1	n	n	n	n
NC(=O)CC[C@H](NC(=O)c1ccc(F)cc1)C(=O)OCC(=O)Nc1c(F)c(F)c(F)c(F)c1F	n	n	n	n
CCC(C)NC(=O)c1cccc(OCc2c(C)noc2C)c1 (stereo not given)	n	n	n	n
O=C1NC(=S)SC1=Cc1cc(Br)ccc1O	u	x	27µM	25µM
Cc1ccc(SCCCCN2CCNCC2)cc1	n	n	17µM	u
FC(F)(F)c1ccccc1-c1cncnc1NCc1ccccc1	u	n	x	u
CN(C)c1cccc(C(=O)NCc2ccc(Cl)cc2)c1	n	n	19µM	n
Cc1ccc(NS(=O)(=O)c2cc([N+](=O)[O-])ccc2NNC(=S)Nc2cc(C)ccc2C)c(C)c1	u	n	u	25.1µM
Cc1cc(NCCCCO)n2c(nc3ccccc32)c1C#N	n	n	n	n
COc1ccc(CCNC(=O)c2nc3ncccn3n2)cc1OC	n	n	24µM	n
O=C(NCc1ccccc1)c1nc(S(=O)(=O)Cc2ccccc2)ncc1Cl	u	u	u	n
c1cc(-c2ccn[nH]2)ccn1	x	x	x	n
Cc1cc[n+](-c2[nH]c(=O)sc2/C=N/N=C(\[O-])c2ccccc2)cc1C	n	n	23.8µM	n
COc1cc(-c2cc(C(=O)Nc3ccc(O)cc3)c3ccccc3n2)cc(OC)c1OC	n	n	27µM	45µM
COc1cccc(C2C(C(C)=O)=C(O)C(=O)N2Cc2ccco2)c1 (stereo not given)	n	n	24µM	u
Cc1cc(C)nc(SSc2nc(C)cc(C)n2)n1	7.1µM	u	1.9µM	n
Cc1c(C#N)c2ccccc2n1CC(=O)N1CCCC1	u	n	29.9µM	n
SMILES	VDR inh	GCN5L2 inh	PLK1 PBD inh	12-LOX inh
O=C1CCC2S/C(=C/Nc3ccc(C(F)(F)F)cc3)C(=O)N12 (stereo not given)	n	n	9.5µM	n
COc1ccc(CCNC(=O)c2cc(-c3ccco3)nc3ccccc23)cc1	n	x	u	u
CCCNCc1ccc(-c2ccc(C(C)O)cc2)o1 (stereo not given)	x	x	x	n
CCOC(=O)C(C(=O)OCC)c1cc(Br)c2noc3c2c1C(=O)c1ccccc1-3	u	u	1.9µM	u
CCOC(=O)C(C(=O)OCC)C(C[N+](=O)[O-])c1ccccc1 (stereo not given)	n	n	n	n
COc1ccccc1C(NC(=O)Cc1ccccc1Cl)c1nccn1C (stereo not given)	x	x	x	n
Nc1nnnn1/N=C/c1ccccc1C(F)(F)F	n	n	3.4µM	n
CCc1nc2c(NC(=O)NCCc3ccccc3)cccn2n1	x	x	x	n
Cc1csc2nc(-c3ccc(NS(=O)(=O)c4cccs4)cc3)cn12	x	x	x	n
Cn1ccc2c(C(=O)NCCc3cnc[nH]3)nc(-c3cnn(Cc4ccccc4)c3)cc21	x	x	x	n
Cc1cc(/C=N/NC(=O)c2ccc(O)cc2)c(C)n1C1CC1	n	n	19µM	n
CCCCn1c(-c2ccco2)n[nH]c1=S	n	n	u	u
O=C(CSc1nnc(SCc2ccc(Cl)cc2)s1)N/N=C/c1ccc(C(=O)O)cc1	n	n	67µM	n
Cc1cccc(C)c1OCCCCn1c(C2CC(=O)N(c3ccc(F)cc3)C2)nc2ccccc21 (stereo not given)	n	n	x	32µM
Cc1cc(N2C(=O)C(O)=C(C(=O)c3ccco3)C2c2cccc(Cl)c2)no1 (stereo not given)	n	n	n	u
CCc1ccc(NC(=S)Nn2cnnc2)cc1	n	n	17µM	u
Cc1ccc(S(=O)(=O)N2[C@@H](c3ccc(C(C)(C)C)cc3)C(C(=O)O)=CC[C@H]2c2cccs2)cc1	n	n	24µM	u
